Results: PubChem BioAssay (NCATS)
Unmarked numbers belong to inactive results. Inconclusive results are not listed. Activity calls are given as the source filed them. Unless noted, calls follow the shape of the dose curve; as a rule, active = well fitted curve in either direction with a large enough effect (not every such curve was filed as active); inconclusive = small, poorly fitted or top-dose-only effect, or another doubt; inactive = flat fitted curve, though single readings scatter.

Key:
[1] = biological target: Lysosomal acid glucosylceramidase (Homo sapiens) (UniProt P04062); assay: Glucocerebrosidase-p2 (AID 348; in the data active = potency below about 10 µM; also: potency is read from the fitted curve at half-maximal effect); settings: purified GBA, blue fluorogenic substrate, 40 min
Lysosomal acid glucosylceramidase (Homo sapiens), sequence (P04062 whole entry, looked up): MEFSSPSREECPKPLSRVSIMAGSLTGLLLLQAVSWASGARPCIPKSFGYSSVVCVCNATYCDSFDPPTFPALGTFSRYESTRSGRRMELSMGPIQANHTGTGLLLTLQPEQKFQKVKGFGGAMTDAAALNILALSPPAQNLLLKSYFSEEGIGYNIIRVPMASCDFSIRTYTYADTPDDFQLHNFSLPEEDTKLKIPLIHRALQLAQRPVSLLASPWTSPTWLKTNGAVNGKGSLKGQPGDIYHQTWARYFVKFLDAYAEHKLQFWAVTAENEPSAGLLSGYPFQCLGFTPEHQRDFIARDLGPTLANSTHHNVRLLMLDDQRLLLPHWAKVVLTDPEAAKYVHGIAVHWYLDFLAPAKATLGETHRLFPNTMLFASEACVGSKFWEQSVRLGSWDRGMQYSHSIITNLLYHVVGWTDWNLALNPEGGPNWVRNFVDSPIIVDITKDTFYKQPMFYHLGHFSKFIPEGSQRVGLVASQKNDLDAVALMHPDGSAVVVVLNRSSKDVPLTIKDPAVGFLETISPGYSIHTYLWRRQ
Method in brief: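 Normal human glucocerebrosidase (0.2 nM) with blue fluorogenic substrate (80 uM final) in citrate/phosphate pH 5.9 with 10mM sodium taurocholate, 0.01% tween-20; 40 min RT, NaOH/glycine stop; fluorescence Ex 365/Em 440; AC50 from a titration from 0.6 nM upwards.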

[2] = AP1 Signaling Pathway (AID 357); settings: ME-180 AP-1-bla reporter, EGF-induced, beta-lactamase ratio, 5 h; at 7.69 µM (top of the series) unless noted;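 also: ME-180 reporter cells stimulated with EGF at its EC50 level; % is scaled to controls: 0 for no effect and ±100 for the full control effect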
Method in brief: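 Titration-series screen for positive or negative modulators of EC50 EGF-induced signaling in ME-180 cells carrying an AP-1-driven beta-lactamase reporter. After 5 hours at 37 degrees Celsius, CCF4 460nm/530nm emission ratio gave %Activity; AC50 values derived.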

[3] = biological target: Cytochrome P450 1A2 (Homo sapiens) (UniProt P05177); assay: p450-cyp1a2 (AID 410; calls by dose curve; also: potency is read from the fitted curve at half-maximal effect;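 as to activity change, negative = inhibition: -100% = full effect of reference inhibitor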); settings: recombinant CYP1A2, luciferin-ME demethylation, luminescence; series mostly up to 11.4 µM
Cytochrome P450 1A2 (Homo sapiens), sequence (P05177 whole entry, looked up): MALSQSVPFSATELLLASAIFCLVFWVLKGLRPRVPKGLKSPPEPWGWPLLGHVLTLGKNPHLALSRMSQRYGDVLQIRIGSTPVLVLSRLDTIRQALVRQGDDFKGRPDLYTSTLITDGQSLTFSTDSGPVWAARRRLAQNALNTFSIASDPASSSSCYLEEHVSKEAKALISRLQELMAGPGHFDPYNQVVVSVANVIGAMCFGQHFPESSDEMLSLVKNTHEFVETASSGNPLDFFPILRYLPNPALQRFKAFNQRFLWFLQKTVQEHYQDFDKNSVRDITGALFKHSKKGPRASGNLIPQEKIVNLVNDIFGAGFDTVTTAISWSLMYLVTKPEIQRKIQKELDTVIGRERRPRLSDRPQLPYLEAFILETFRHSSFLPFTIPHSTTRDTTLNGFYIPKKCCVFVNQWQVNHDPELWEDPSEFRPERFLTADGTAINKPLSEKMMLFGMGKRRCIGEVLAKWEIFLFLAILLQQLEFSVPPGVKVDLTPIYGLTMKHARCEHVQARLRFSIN
Method in brief: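 Read-out is luminescence from luciferin produced by CYP1A2 demethylation of Luciferin-ME (100uM, at Km). Detection reagent stopped the 60 min NADPH-dependent reaction; signals were normalized to 57 uM furafylline.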

[4] = NFAT Signaling Pathway (AID 444); settings: Jurkat NFAT-bla M1, carbachol, beta-lactamase ratio, 5 h; at 7.69 µM (top of the series) unless noted;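 also: carbachol stimulus at about its EC50 of 1 µM final; % is scaled to controls: 0 for no effect and ±100 for the full control effect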
Method in brief: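 Jurkat cells carrying an NFAT-driven β-lactamase reporter and co-transfected muscarinic M1 receptor were treated with compound plus carbachol (1 uM final, an EC50 level) for 5 h at 37 °C. CCF4 loading followed for 1 h at RT; 460/530 nm ratio gave %activity.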

[5] = Stat Signaling Pathway (AID 446); settings: ME-180 (cervical carcinoma) SIE beta-lactamase reporter, IL-6 stimulated, 5 h; at 7.69 µM (top of the series) unless noted;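 also: ME-180 cervical cancer cells given 40 pM IL-6 alongside compound; SIE-controlled beta-lactamase reporter measured as 460/530 nm FRET emission ratio; % is scaled to controls: 0 for no effect and ±100 for the full control effect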
Method in brief: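 Emission at 460 and 530 nm (excitation 405 nm) reports SIE-controlled beta-lactamase in ME-180 cells. Cells received compound with 40 pM IL-6 for 5 hrs at 37 C; data scaled between 300 pM IL-6 and 125 nM JAK-inhibitor controls.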

[6] = biological target: Glucocorticoid receptor (Homo sapiens) (UniProt P04150); assay: GR-GFP Redistribution (AID 450;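 active = compounds whose dose series gives a full or clear partial fitted curve of increased nuclear translocation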; also: potency is read from the fitted curve at half-maximal effect); settings: U2OS GR-GFP nuclear translocation, laser cytometry, 2 h
Glucocorticoid receptor (Homo sapiens), sequence (P04150 whole entry, looked up, the tested form may be a part): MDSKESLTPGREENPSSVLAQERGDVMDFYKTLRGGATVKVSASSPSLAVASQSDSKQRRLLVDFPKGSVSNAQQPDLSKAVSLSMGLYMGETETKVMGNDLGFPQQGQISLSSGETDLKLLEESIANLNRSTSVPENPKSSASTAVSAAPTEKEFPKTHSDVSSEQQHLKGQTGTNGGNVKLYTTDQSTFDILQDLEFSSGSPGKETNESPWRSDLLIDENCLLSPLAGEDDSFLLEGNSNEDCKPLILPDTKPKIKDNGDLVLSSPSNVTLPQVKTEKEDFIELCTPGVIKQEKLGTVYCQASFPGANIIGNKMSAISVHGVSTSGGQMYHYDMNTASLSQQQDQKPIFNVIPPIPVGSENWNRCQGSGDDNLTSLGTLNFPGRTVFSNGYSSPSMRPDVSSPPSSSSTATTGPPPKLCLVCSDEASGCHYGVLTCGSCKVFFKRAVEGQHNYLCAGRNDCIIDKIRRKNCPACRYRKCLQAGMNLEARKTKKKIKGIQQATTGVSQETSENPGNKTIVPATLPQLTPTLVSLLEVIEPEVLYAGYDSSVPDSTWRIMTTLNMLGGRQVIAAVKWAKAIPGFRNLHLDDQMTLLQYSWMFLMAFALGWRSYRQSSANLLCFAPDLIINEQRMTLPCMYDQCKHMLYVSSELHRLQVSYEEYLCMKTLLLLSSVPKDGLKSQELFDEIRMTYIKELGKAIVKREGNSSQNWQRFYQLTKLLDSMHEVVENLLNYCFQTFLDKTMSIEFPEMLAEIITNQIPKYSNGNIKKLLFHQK

[7] = biological target: Glucocorticoid receptor (Homo sapiens) (UniProt P04150); assay: GR-EFC Redistribution (AID 451; calls by dose curve; also: potency is read from the fitted curve at half-maximal effect); settings: CHO-K1 GR-EFC translocation, beta-gal luminescence, 2 h
Method in brief: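 CHO-K1 cells stably expressing nuclear-localized β-gal enzyme acceptor and GR fused C-terminally to the enzyme donor fragment; ligand-driven nuclear translocation restores β-gal by complementation. Compounds titrated up to 46 uM final, 2 h at 37 °C; luminescence read.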

[8] = biological target: Mitogen-activated protein kinase 10 (Mus musculus) (UniProt Q61831); assay: JNK3 AlphaScreen Assay (AID 530); settings: JNK3 lysate, c-Jun phosphorylation; series mostly up to 11.4 µM;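 also: kinase came from lysate of stimulated human HepG2 cells; signal reports phosphorylation of biotinylated GST-cJun 1-79 at Ser73 with 10 µM ATP; % is scaled to controls: 0 for no effect and ±100 for the full control effect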
Method in brief: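 Biotinylated GST-cJun(1-79) served as substrate for JNK3 in HepG2 lysates stimulated with IL-1beta and TNF-alpha. ATP was 10 uM final, pH 7.6. Ser73 phosphorylation was quantified by AlphaScreen (680 nm excitation).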

[9] = biological target: 3',5'-cyclic-AMP phosphodiesterase 4B (Homo sapiens) (UniProt Q07343); assay: qHTS Assay for Inhibitors of PDE-IV (AID 607; active = well fitted activation curve with a large enough effect in the main read-out, with a control signal flat, not every such curve was filed as active; also: % of control where 0% means no effect); settings: HEK293 ACTOne CNG channel cells, membrane potential fluorescence; series mostly up to 22.9 µM
3',5'-cyclic-AMP phosphodiesterase 4B (Homo sapiens), sequence (Q07343 whole entry, looked up): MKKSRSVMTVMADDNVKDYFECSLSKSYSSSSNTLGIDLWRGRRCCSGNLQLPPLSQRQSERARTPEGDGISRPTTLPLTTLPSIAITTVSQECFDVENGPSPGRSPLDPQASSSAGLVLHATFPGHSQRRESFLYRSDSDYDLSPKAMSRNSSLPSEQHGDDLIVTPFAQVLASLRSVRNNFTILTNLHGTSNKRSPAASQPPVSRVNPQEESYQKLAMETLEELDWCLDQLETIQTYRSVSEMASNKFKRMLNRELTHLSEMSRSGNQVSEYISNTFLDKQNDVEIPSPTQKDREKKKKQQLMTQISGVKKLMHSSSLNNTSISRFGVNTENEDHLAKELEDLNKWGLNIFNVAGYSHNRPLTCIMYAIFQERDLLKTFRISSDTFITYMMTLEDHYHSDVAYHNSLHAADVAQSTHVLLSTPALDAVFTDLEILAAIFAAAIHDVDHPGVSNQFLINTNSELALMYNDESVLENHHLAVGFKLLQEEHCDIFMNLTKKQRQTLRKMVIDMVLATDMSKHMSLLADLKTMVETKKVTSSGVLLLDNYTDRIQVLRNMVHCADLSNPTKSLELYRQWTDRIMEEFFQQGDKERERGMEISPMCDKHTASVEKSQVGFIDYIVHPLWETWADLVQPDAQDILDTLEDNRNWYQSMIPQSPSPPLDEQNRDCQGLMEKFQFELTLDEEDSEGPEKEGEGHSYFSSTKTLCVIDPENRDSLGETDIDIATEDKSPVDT
Method in brief: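 The readout is membrane depolarisation from a cAMP-sensing CNG channel, detected with a potential dye at ex 535/em 590. Cells were HEK293-derived (endogenous PDE-IV) at 1000 cells/well, titrated up to 22.9 uM final.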

| Structure (SMILES) | Potency [1] | activity change, negative = inhibition [2] | Potency [3] | activity change, negative = inhibition [4] | activity, negative = inhibition [5] | Potency [6] | Potency [7] | Potency [8] | Potency [9] | activity change, negative = inhibition [3] |
| --- | --- | --- | --- | --- | --- | --- | --- | --- | --- | --- |
| C#CCOCCCC(=O)O | > 11.4 µM | -3.26% | inactive | 0.738% | 4.1% | > 46 µM | > 9.22 µM | inactive | inactive |  |
| CC(=O)[C@]1(O)CC[C@@H]2[C@H]3C[C@@H](C)C4=CC(=O)CC[C@@]4(C)[C@H]3[C@@H](O)C[C@]21C | > 11.4 µM | -0.0488% |  | 16.8% | -9.62% | < 2.95e-05 µM (active) | 0.0236 µM (active) | inactive | inactive | -2% [at 2.29 µM] |
| Cc1ccc(S(=O)(=O)O[C@@H]2[C@H]([C@@H]3COC(C)(C)O3)O[C@H]3OC(C)(C)O[C@@H]32)cc1 | > 11.4 µM | 1.73% | inactive | 3.01% | 7.9% | > 46 µM | > 9.22 µM | inactive | inactive |  |
| N#CC1(Nc2ccc(-c3ccc(NC4(C#N)CCCC4)cc3)cc2)CCCC1 | > 11.4 µM | -7.74% | 3.16 µM (active) | 14.8% | 19% | > 46 µM | > 9.22 µM | inactive | inactive |  |
| [Cu].[O-]/N=C1/C(=[OH+])Nc2ccccc21.[O-]Nc1c(O)[nH]c2ccccc12 | > 11.4 µM | 3.32% |  | 13.2% | 5.41% | > 46 µM | > 9.22 µM | inactive | inactive | -20.1% [at 2.29 µM] |
| O=C(O)Cc1c(O)ccc2ccccc12 | > 11.4 µM | 1.11% | inactive | 12.6% | 7.17% | > 46 µM | > 9.22 µM | inactive | inactive |  |
| O=C(O)[C@@H]1CCCN1Cc1c[nH]c2ccccc12 | > 11.4 µM | 6.54% | inactive | 6.95% | 3.95% | > 46 µM | > 9.22 µM | inactive | inactive |  |
| O=C(O)c1ccccc1C(=O)Nc1cc2c(cc1Br)-c1ccccc1C2=O | > 11.4 µM | -2.84% | 0.631 µM (active) | 10.3% | -5.27% | > 46 µM | > 9.22 µM | inactive | inactive |  |
| Nc1ncnc2c1ncn2[C@H]1O[C@@H](CO)[C@@H](O)[C@H]1N | > 11.4 µM | -9.35% | inactive | -3.9% | 5.68% | > 46 µM | > 9.22 µM | inactive | inactive |  |
| CC1=C(CC[C@H](C)CO)O[C@@H]2C[C@@H]3[C@H]4CC[C@H]5C[C@@H](O)CC[C@]5(C)[C@@H]4CC(=O)[C@@]3(C)[C@@H]12 | > 11.4 µM | 12.3% |  | -4.84% | -18.7% | > 46 µM | > 9.22 µM | inactive | inactive | -21.1% [at 2.29 µM] |
| O=c1ccnc(SCc2ccc(Cl)cc2)[nH]1 | > 11.4 µM | 0.709% | inactive | 2.66% | 6.94% | > 46 µM | > 9.22 µM | inactive | inactive |  |
| O=C1C=C(Nc2nc(C(=O)O)cc(=O)[nH]2)c2ccccc2C1=O | > 11.4 µM | -3.21% |  | 7.2% | 1.38% | > 46 µM | > 9.22 µM | inactive | inactive | -15.8% [at 2.29 µM] |
| O=C(O)C[C@H]1OCC=C2C[N@@+]3([O-])CC[C@]45c6ccccc6N[C@@H]4[C@@H]1[C@H]2C[C@H]53 | > 11.4 µM | 9.8% |  | 1.94% | 3.39% | > 46 µM | > 9.22 µM | inactive | inactive | -14.3% [at 2.29 µM] |
| C[C@@]1(CCOCc2ccccc2)NC(=O)NC1=O | > 11.4 µM | 7.73% | inactive | -2.8% | 8.58% | > 46 µM | > 9.22 µM | inactive | inactive |  |
| CCC[C@H](Sc1nc(N)nc2nc[nH]c12)C(=O)O | > 11.4 µM | -8.03% | inactive | -19.8% | 6.16% | > 46 µM | > 9.22 µM | inactive | inactive |  |
| O=C(Nc1ccc2oc(=O)c(C(=O)O)cc2c1)Oc1ccccc1 | > 11.4 µM | -4.82% |  | 9.87% | 1.95% | > 46 µM | > 9.22 µM | inactive | inactive | -15.3% [at 2.29 µM] |

| Structure (SMILES) | Potency [1] | activity change, negative = inhibition [2] | Potency [3] | activity change, negative = inhibition [4] | activity, negative = inhibition [5] | Potency [6] | Potency [7] | Potency [8] | Potency [9] | activity change, negative = inhibition [3] |
| --- | --- | --- | --- | --- | --- | --- | --- | --- | --- | --- |
| Cn1ncc2c(Cl)ncnc21 | > 11.4 µM | 2.44% | inactive | 17.9% | 13.8% | > 46 µM | > 9.22 µM | inactive | inactive |  |
| CN(C)CCCNc1cc(O)c2c(c1O)C(=O)c1ccccc1C2=O | > 11.4 µM | 9.25% |  | 23.5% | 26% | > 46 µM | > 9.22 µM | inactive | inactive | -23.1% [at 2.29 µM] |
| Cc1ccc(-c2nnc(-c3ccc4ccccc4c3)o2)cc1 | > 11.4 µM | 13.5% | 0.631 µM (active) | -21% | 14.3% | > 46 µM | > 9.22 µM | inactive | inactive |  |
| CN(C)S(=O)(=O)c1nc(Cl)c2[nH]cnc2n1 | > 11.4 µM | 1.09% | inactive | 17.4% | -1.44% | > 46 µM | > 9.22 µM | inactive | inactive |  |
| Cc1cc(C)nc(SCCc2cccc[n+]2C)n1 | > 11.4 µM | -4.14% |  | -24.4% | 6.72% | > 46 µM | > 9.22 µM | inactive | inactive | -18.6% [at 2.29 µM] |
| Cc1cc2sc(C)[n+](CCCOS(=O)(=O)O)c2cc1C | > 11.4 µM | -5.1% | inactive | 7.47% | 1% | > 46 µM | > 9.22 µM | inactive | inactive |  |
| Cc1ncc(CSC(=N)N)n1Cc1ccccc1 | > 11.4 µM | 6.64% | inactive | -15.5% | 4.51% | > 46 µM | > 9.22 µM | inactive | inactive |  |
| O=C(O)CCC(=O)Nc1ccc2ccccc2c1 | > 11.4 µM | -0.421% | 0.0631 µM (active) | 4.48% | 8.45% | > 46 µM | > 9.22 µM | inactive | inactive |  |
| N#C[C@H]1CN[C@H](N)N[C@@H]1N | > 11.4 µM | 2.11% |  | 6.86% | 13.9% | > 46 µM | > 9.22 µM | inactive | inactive | -11.6% [at 2.29 µM] |
| CN(C)S(=O)(=O)Nc1ccccn1 | > 11.4 µM | 2.01% | inactive | 17.9% | 8.85% | > 46 µM | > 9.22 µM | inactive | inactive |  |
| O=[N+]([O-])c1nccn1C[C@H](O)CN1CCCCC1 | > 11.4 µM | 21.1% | inactive | 0.912% | 6.06% | > 46 µM | > 9.22 µM | inactive | inactive |  |
| NNC(=O)[C@@H](O)[C@H](O)[C@H](O)CO | > 11.4 µM | 2.85% | inactive | 10.5% | 2.62% | > 46 µM | > 9.22 µM | inactive | inactive |  |
| O=C(O)c1ccc(NS(=O)(=O)Cc2ccccc2)cc1 | > 11.4 µM | 6.38% | inactive | -0.542% | -0.621% | > 46 µM | > 9.22 µM | inactive | inactive |  |
| CO[C@@H](NC(N)=O)C(=O)O | > 11.4 µM | -1% |  | 1.38% | 8.15% | > 46 µM | > 9.22 µM | inactive | inactive | -6.4% [at 2.29 µM] |
| CCOc1ccccc1Nc1ccc(N)cc1S(=O)(=O)O | > 11.4 µM | 6.02% |  | -5.87% | -1.52% | > 46 µM | > 9.22 µM | inactive | inactive | -12.6% [at 2.29 µM] |
